# Several values for one entry are separate records, joined by “and”; a condition that tells them apart may be missing. Equal values may be shown once. Screen size: about 580,000 compounds; about 6,100 (1.1%) were called active. Entries that show only a call come without a potency. Another 15% or so got no clear call; they are omitted. Calls come from the whole dose curve; as a rule, active = well fitted inhibition curve with a large enough effect; inconclusive = small, poorly fitted or top-dose-only effect, or another doubt; inactive = no such curve, though single readings can be large or run the other way. Only a selection was taken, and actives are over-represented in it overall.
# Target: Polyunsaturated fatty acid lipoxygenase ALOX12 (Homo sapiens) (UniProt P18054)
# Sequence (P18054 whole entry, looked up): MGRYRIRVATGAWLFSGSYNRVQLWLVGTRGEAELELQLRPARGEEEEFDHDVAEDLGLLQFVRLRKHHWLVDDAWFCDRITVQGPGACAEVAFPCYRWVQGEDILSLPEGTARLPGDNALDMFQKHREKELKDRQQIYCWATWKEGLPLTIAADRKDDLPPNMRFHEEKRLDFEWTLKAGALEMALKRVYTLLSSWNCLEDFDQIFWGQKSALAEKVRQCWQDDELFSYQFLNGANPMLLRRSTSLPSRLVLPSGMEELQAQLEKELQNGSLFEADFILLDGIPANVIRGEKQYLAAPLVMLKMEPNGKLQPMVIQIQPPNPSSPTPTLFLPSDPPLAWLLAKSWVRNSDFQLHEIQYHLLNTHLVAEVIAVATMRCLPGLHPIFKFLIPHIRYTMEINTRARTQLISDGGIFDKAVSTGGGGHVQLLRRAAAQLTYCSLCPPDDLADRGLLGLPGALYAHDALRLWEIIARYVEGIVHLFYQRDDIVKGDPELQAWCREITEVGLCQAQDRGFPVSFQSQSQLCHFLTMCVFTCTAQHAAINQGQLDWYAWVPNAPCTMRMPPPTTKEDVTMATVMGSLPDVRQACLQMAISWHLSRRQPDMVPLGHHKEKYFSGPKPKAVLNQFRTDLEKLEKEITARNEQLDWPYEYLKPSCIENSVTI
# Experiment: Primary qHTS assay for inhibitors of human arachidonate 12S-lipoxygenase (ALOX12): Round 2
# Settings: purified 12hLO, xylenol orange hydroperoxide absorbance; series mostly up to 108 µM
# Source text: Assay Provider: Theodore R. Holman Ph.D. University of California, Santa Cruz, California Human lipoxygenase 12hLO is a member of the closely related lipoxygenase family of enzymes which catalyze the site-specific oxidation of arachidonic acid to various hormone precursor molecules and as such is a candidate for drug development in a variety of disease areas, such as cancer and inflammation. Inhibition of 12hLO activity was screened by utilizing arachidonic acid as a substrate. The extent of hydroperoxide product formation was measured by a secondary chromogenic reaction in which xylenol orange (XO, Sigma-Aldrich, cat. number 39,818-7) reacts with the ferric ions produced from the reaction between the hydroperoxide and ferrous ions. The Fe (III)-XO complex is characterized with red-shifted absorbance at 560 nm. A purified preparation of human 12hLO was supplied by Dr. Holman laboratory, University of California, Santa Cruz.
# PROTOCOL TABLE SEQUENCE No. (e.g., 1, 2, 3, etc.); […] (e.g., Cells, Incubation, Reagent, etc.); VALUE; DESCRIPTION 1; Enzyme; 3 uL; 150 nM 12hLO enzyme solution dispensed in 1536-well Greiner black, clear bottom plates. 2; Compound; 23 nL; compounds and controls were added. 3; Incubate; 15 min; room temperature. 4; Substrate; 1 uL; 40 uM arachidonic acid (final concentration). 5; Incubate; 30 min; room temperature. 6; Reagent; 4 uL; Fe-XO solution was added to each well. 7; Incubation; 30 min; room temperature 8; Detector; absorbance; Read 1 at 405 nm absorbance using ViewLux (Perkin-Elmer) CCD imager. 9; Detector; absorbance; Read 2 at 573 nm absorbance using ViewLux (Perkin-Elmer) CCD imager. NOTES (numbers refer to sequence above) 1; 150 nM 12hLO (final concentration) in buffer solution (25 mM Hepes, 0.01% Triton X-100, pH 7.0) was dispensed in columns 1, 2, 5-48. Column 1 is neutral (100% activity). Buffer only was dispensed in columns 3 and 4 as no enzyme negative controls. The plates were covered with metal lids with gas-exchange holes. 2; Compounds were pin transferred via a Kalypsys Pin Tool (Wako USA) in column 5-48. Control compound was transferred in column 2, titration of nordihydroguaiaretic acid (NDGA, Sigma-Aldrich, N5023) with top concentration of 20 mM in DMSO then 1:3 dilution in duplicate. Dilution factor of 23 nL into 4 uL final assay volume. 3; Covered assay plates were incubated for 15 min at room temperature. 4; Substrate was added to start the reaction; 40 uM arachidonic acid (Sigma-Aldrich, St. Louis, MO) was dispensed throughout the plate. 6; Chromogenic detection reagent solution (divalent iron/xylenol orange, Fe-XO) was added to each well: 200 uM xylenol orange, 300 uM ferrous ammonium sulfate prepared freshly in 50 mM sulfuric acid. 8, 9; Two absorbance readouts were obtained at 405 nm and at 573 nm using a ViewLux high-throughput CCD plate imager (Perkin-Elmer). The 573 to 405 (Read 2 / Read 1) absorbance ratio was used to compute reaction progress.
# Potency is the fitted concentration of half-maximal effect.
row,SMILES,Potency
1,COc1ccc(CCNC(=O)CSc2nc(C)nc3c2oc2ccccc23)cc1OC,inactive
2,COc1ccc(-c2noc(-c3cc4cc(Cl)ccc4oc3=O)n2)cc1OC,inactive
3,C/C(=N/NC(=O)c1ccc(Br)o1)c1ccc(C)o1,inactive
4,CNC(=O)c1ccc(-c2nc(CN3CCN(C(=O)Nc4ccc(C)c(C)c4)CC3)c(C)o2)cc1,inactive
5,C=CCNC(=O)CSc1nc(-c2ccccc2)c(-c2ccccc2)o1,inactive
6,CC(=O)Nc1ccc(NC(=O)CSc2nnc(C3CC3)n2-c2ccccc2)cc1,inactive
7,O=C(NCCc1ccccc1)Oc1ccc(Cl)cc1,inactive
8,COc1ccc(C(=O)N2CCC([C@@H]3CNC[C@H]3CO)CC2)cc1OC,inactive
9,CCOC(=O)c1sc(NC(=O)CSc2nc(C)cc(C(F)(F)F)n2)c(C#N)c1C,20 µM (active)
10,O=C(NC1CCNC1)C1CCN(c2nc(-c3ccccc3)nc3c2CCC3)CC1 (centres undefined),inactive
11,CC(C)C[C@@H]1N[C@H](C(=O)NCc2ccc(F)cc2)Cc2cn(C)c3cccc1c23,inactive
12,COC(=O)C1=C(C)Nc2nc3ccccc3n2C1c1cc(OC)c(O)c(OC)c1 (centres undefined),inactive
13,CCNC(=S)Nc1ccc(C)cc1Br,inactive
14,O=C(c1ccc2c(c1)OCO2)N1CCC2(CC1)NC(=O)N(c1ccccc1)N2,5.01 µM (active)
15,Cc1oc2cc([N+](=O)[O-])c(O)c([N+](=O)[O-])c2c1C(=O)c1ccc(Br)cc1,28.2 µM (active)
16,COc1ccc(-c2nc(CSCC(=O)N(C)c3ccccc3)co2)cc1,inactive
17,O=C(NCC1CCN(c2cc(-c3ccc(Cl)cc3)[nH]n2)CC1)c1ccc2nc[nH]c2c1,inactive
18,O=S1(=O)CC(N2CCSCC2)CN1Cc1cn(Cc2cccc(Cl)c2)nn1 (centres undefined),inactive
19,c1ccc(CN2CCc3c(sc4c3c(N3CCOCC3)nc3nnnn34)C2)cc1,inactive
20,COc1ccc(CC(=O)NC(CCSC)c2nc3ccccc3[nH]2)cc1 (centres undefined),inactive
21,O=C1C=C(c2cccc(Cl)c2O)C[C@@H](c2ccc(F)cc2)C1,inactive
22,CCOc1ccc(S(=O)(=O)NCc2ccc3c(c2)OCO3)cc1C,inactive
23,O=C(CCC1CCCCC1)NC(N1CCCCC1)(C(F)(F)F)C(F)(F)F,inactive
24,CCOC(=O)C1(C(F)(F)F)N=C(c2ccc(OC)cc2)OC(N(C)C)=N1 (centres undefined),inactive
25,CC(C)C(=O)Nc1ccc(-c2nc3ccccc3o2)cc1,inactive
26,NC(=O)CN1C(=O)C(O)(CC(=O)c2ccc3c(c2)OCO3)c2ccccc21 (centres undefined),inactive

row,SMILES,Potency
1,CC(C)Oc1ccc(NC(=O)c2ccc(Cl)cc2)cc1,inactive
2,CCn1c(SCC(=O)NC2CC2)nnc1-c1ccncc1,inactive
3,O=C(CSc1nc(CN2CCOCC2)nc2ccccc12)N1CCN(Cc2ccccc2)CC1,inactive
4,CC(=O)c1sc(Nc2ccc(C)c(C)c2)nc1C,inactive
5,O=C(NC(=S)Nc1cccc2c(O)cccc12)c1cccc(Br)c1,17.8 µM (active)
6,CCN(CC)C(=O)C1=C(C)N(Cc2ccc(F)cc2)C(=O)C(CC(=O)NC2CCCC2)C1 (centres undefined),inactive
7,CC(=O)CCC1=C(C)CCCC1(C)C,inactive
8,COc1ccc(S(=O)(=O)Nc2ccc(O)c(Sc3nc4ccccc4s3)c2)cc1,44.7 µM (active) and 22.4 µM (active)
9,O=C(CCNC(=O)N1CCN(C(=O)c2cc3ccccc3[nH]2)CC1)NCc1ccccn1,inactive
10,CN1CCCN(S(=O)(=O)c2ccc3c(c2)CCC3)c2ccccc21,inactive
11,Cc1ccc(Cn2c(N3CCC(C(N)=O)CC3)nc3c2c(=O)n(C)c(=O)n3C)cc1,inactive
12,Cc1cccc(NC(=O)c2ccc3nc(C(C)C)oc3c2)c1C,inactive
13,CCC1(CC)Cc2ccccc2-c2nc(CCl)[nH]c(=O)c21,7.08 µM (active)
14,O=C(CSc1nnc(-c2ccccc2)c2ccccc12)c1ccc2c(c1)OCCCO2,44.7 µM (active)
15,CCOc1ccc(CNS(=O)(=O)c2ccc(-c3ccc(=O)[nH]n3)o2)cc1,inactive
16,Cc1cccc(N2CCN(c3ccc(C(=O)O)cc3NC(=O)c3ccccc3F)CC2C)c1 (centres undefined),50.1 µM (active)
17,CN(CC(=O)NC(C)(C)C)Cc1cccc2cccnc12,inactive
18,CCCCCCN1CCN(C2CN(Cc3cn(Cc4ccc(F)cc4)nn3)S(=O)(=O)C2)CC1 (centres undefined),inactive
19,CCOC(=O)c1c(S(=O)(=O)N2CCCC(C(=O)NCc3cccc(C)c3)C2)c(C)n(C)c1C (centres undefined),inactive
20,COC(=O)c1ccc2c(c1)nc1n2[C@@H](CNCc2cccc(OC)n2)COC1,inactive
21,Cc1ccc(C(N)=O)c(OCc2coc(-c3ccccc3)n2)c1,inactive
22,C/C(=N\NC(=S)NC1CCCCC1)c1ccc(C)o1,5.01 µM (active)
23,COc1cc2c(cc1O)NC(=O)CC2c1cn[nH]c1-c1cc(C)ccc1C (centres undefined),inactive
24,CCCCc1cc(C[C@H]2CNCC[C@H]2CC(=O)N(CC)CC)no1,inactive
25,CCc1ccccc1NC(=O)CSc1nc2ccccc2nc1C,inactive
26,c1ccc(CNc2ncncc2-c2cccnc2)cc1,39.8 µM (active)

row,SMILES,Potency
1,O=C(CSc1ncnc2sccc12)c1ccc2c(c1)OCCCO2,inactive
2,COCc1[nH][nH]c(=O)c1C=Nc1ccc(F)cc1F,12.6 µM (active)
3,COc1ccc(/C=C2/S/C(=N/N=C3\CC4CCC3(C)C4(C)C)NC2=O)cc1 (centres undefined),inactive
4,Cc1nn(CC(O)COc2ccccc2)c(=O)c2ccccc12 (centres undefined),inactive
5,Cc1cc(C)nc(NS(=O)(=O)c2ccc(N/C=C\C(=O)c3cccs3)cc2)n1,inactive
6,CN(Cc1ccon1)C(=O)c1coc(COc2ccc(F)cc2Cl)n1,inactive
7,CCCn1nc(C(=O)Nc2nc(-c3ccc(NC(C)=O)cc3)cs2)c2ccccc2c1=O,inactive
8,CCOc1ccc(C(C)NC(=O)Cn2c(=O)c3c(ncn3C)n(C)c2=O)cc1 (centres undefined),inactive
9,CCn1nc(C(=O)Nc2ccccc2Oc2ccccc2)c2ccccc2c1=O,inactive
10,CCCn1c(SCC(=O)N2CCc3ccccc32)nnc1-c1ccncc1,inactive
11,Cc1noc(C)c1-c1cc(NCc2cccnc2)ncn1,31.6 µM (active)
12,Cc1ccc(S(=O)(=O)C(C#N)c2nc3ccccc3nc2N2CCCC2)cc1C (centres undefined),inactive
13,CCOC(=O)c1ccc(NC(=O)N2Cc3[nH]cnc3C[C@H]2c2nc(-c3ccc(Cl)cc3)no2)cc1,inactive
14,O=C(c1ccc(C(F)(F)F)cc1)N1CCC([C@@H]2CNC[C@H]2CO)CC1,44.7 µM (active)
15,O=C(CCn1ccc(=O)[nH]c1=O)N[C@@H]1COCC[C@@H]1OCc1ccccc1,inactive
16,O=C(CN(Cc1ccccc1)C(=O)c1ccc2c(c1)OCCO2)NCc1ccc2c(c1)OCO2,inactive
17,CC(=O)c1c(N2CCOCC2)nc(=S)n(-c2cc(C)ccc2C)c1C,inactive
18,CC1=C(C)CC(C(=O)NCCN2CCOCC2)C(C(=O)O)C1 (centres undefined),inactive
19,Cc1cc(C)n(CCC(=O)NCC2CCN(c3cc(-c4ccc(F)cc4)[nH]n3)CC2)n1,inactive
20,O=C(Nc1ccc2nc(N3CCCC3)sc2c1)c1ccc(F)cc1,inactive
21,N#CC1(NC(=O)COC(=O)Cc2n[nH]c(=O)c3ccccc23)CCCCC1,inactive
22,COc1ccc(Cn2c(CN(C)S(C)(=O)=O)n[nH]c2=O)cc1,inactive
23,CCn1nnc(NC(=O)c2cc3ccccc3cc2OC)n1,inactive
24,COc1ccc(C(=O)NCC[N+](C)(C)C)cc1,39.8 µM (active)
25,Cc1ccc(CN2CCC3(Cc4ccccc4CNC3=O)C2)cc1 (centres undefined),28.2 µM (active)
26,CC(C)CC(N=C1NC(C)(C)Cc2ccccc21)C(=O)O (centres undefined),inactive

row,SMILES,Potency
1,Cc1nc(-c2cccnc2)sc1CCNS(=O)(=O)c1cccs1,inactive
2,CN1CCN(C(=O)CCCC(=O)O)CC1,inactive
3,COc1ccc(-c2cc(N3CCN(C(=O)Cc4cccc(OC)c4)CC3)n[nH]2)cc1,inactive
4,C=CCOc1cccc(C2C(C(=O)c3ccc(C)o3)=C(O)C(=O)N2CCN2CCOCC2)c1 (centres undefined),inactive
5,O=C1c2ccccc2C(=O)N1CCCCCCN1C(=O)c2ccccc2C1=O,35.5 µM (active)
6,CCc1ccccc1NC(=O)CSc1nc2c(=O)[nH]cnc2n1CC,inactive
7,Cc1ccc(NC(=O)CCC2CCCC2)c(C)c1,inactive
8,Cc1ccc(C2(C(=O)N3C[C@@H](CN4CCCCC4)[C@@H](CO)C3)CC2)cc1,inactive
9,CC(C)c1ccc(C2/C(=C(\O)c3ccc4c(c3)OCCO4)C(=O)C(=O)N2c2nccs2)cc1 (centres undefined),0.794 µM (active)
10,CCCn1c(C)c(C)c(-c2nc3ccccc3[nH]2)c1NC(=O)CC(C)C,inactive
11,Oc1c(Cl)cc(Cl)c(Cl)c1Cc1c(O)c(Cl)cc(Cl)c1Cl,7.08 µM (active)
12,CCNC(=O)CN1CCCN(C(=O)CCCc2c[nH]c3ccccc23)CC1,inactive
13,Cc1ccc(NC(=O)CN2c3ccccc3CC2C)c(Cl)c1 (centres undefined),inactive
14,COc1ccc(C2C3=C(CCCC3=O)N(CC(=O)O)C3=C2C(=O)CCC3)cc1,10 µM (active)
15,CCN1CCN(C(=O)c2cc3cc(Cl)cc(Cl)c3oc2=O)CC1,inactive
16,COc1cc(=O)n(-c2ccc(C)cc2)nc1C(=O)Nc1cccc(Cl)c1C,inactive
17,CC(=O)Nc1ccc(Cl)c(-c2nc3cc(C)ccc3o2)c1,inactive
18,Cc1nc(-c2ccc(OC(F)(F)F)cc2)sc1C(=O)N1CCCC1,inactive
19,CCCCNC(=O)C(C#N)c1nc2ccccc2nc1N1CCN(C(=O)OCC)CC1 (centres undefined),inactive
20,CC1CC(=O)Nc2ccccc2N1S(=O)(=O)c1cccs1 (centres undefined),inactive
21,CCCC1CCC(=NNC(=S)NCCc2ccccc2)CC1 (centres undefined),44.7 µM (active)
22,CC(C)c1cccc(NC(=O)Cc2n[nH]c(=O)c3ccccc23)c1,inactive
23,CCCCC(CC(C)O)c1n[nH]c(=S)n1-c1ccccc1 (centres undefined),inactive
24,Cc1oc(-c2ccccc2)nc1C(=O)NCCCN1CCCC1=O,inactive
25,O=C(NC1CCc2ccccc21)c1cc(COc2ccc3c(c2)OCO3)[nH]n1 (centres undefined),inactive
26,Cc1oc(-c2ccccc2)nc1C(=O)NC(C1CC1)C1CC1,inactive

# Reference: PubChem BioAssay AID1671190 (National Center for Advancing Translational Sciences (NCATS), 2021)
